Assay results reported in PubChem BioAssay.
Active and inactive are the calls of the source.

How the values were obtained:
Albumin (Bos taurus) = Albumin (Bos taurus) (UniProt P02769); experiment: bovine serum albumin binders on microarray, profiling panel, artefact control for SMM control protein annotation, biochemical, small-molecule microarray, Alexa647 label, 635/667 nm fluorescence (AID 1118); details: BSA-A647 binding, fluorescence 635 nm, higher = more signal;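 note: score merges 667 nm emission intensity and signal-to-noise per printed compound spot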
Albumin (Bos taurus), sequence (P02769 whole entry, looked up): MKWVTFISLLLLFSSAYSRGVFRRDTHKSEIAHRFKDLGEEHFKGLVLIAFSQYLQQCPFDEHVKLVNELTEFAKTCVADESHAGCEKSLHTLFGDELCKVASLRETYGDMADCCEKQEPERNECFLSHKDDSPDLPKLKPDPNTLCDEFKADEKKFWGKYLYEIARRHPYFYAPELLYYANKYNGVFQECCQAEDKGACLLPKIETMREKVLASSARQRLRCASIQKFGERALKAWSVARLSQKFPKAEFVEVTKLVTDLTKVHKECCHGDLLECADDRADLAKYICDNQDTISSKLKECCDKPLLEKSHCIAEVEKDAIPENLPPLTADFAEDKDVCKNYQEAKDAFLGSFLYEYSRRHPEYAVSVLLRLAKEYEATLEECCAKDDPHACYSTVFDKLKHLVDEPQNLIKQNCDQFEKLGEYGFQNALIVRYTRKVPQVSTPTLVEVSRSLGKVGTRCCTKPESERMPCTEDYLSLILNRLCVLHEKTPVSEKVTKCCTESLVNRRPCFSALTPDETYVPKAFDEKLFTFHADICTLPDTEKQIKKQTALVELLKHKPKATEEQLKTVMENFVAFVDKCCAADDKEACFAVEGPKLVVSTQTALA

[1] = small-molecule microarray binders of probe aXIP, primary screen, biochemical, NeuroSMM set, 635/667 nm fluorescence (AID 1119); details: higher = more signal, called active from +8 up or from −8 down;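 note: probe is the protein aXip251-270 applied at 1 µg/mL to compound-printed slides; binding of probe to printed compounds measured as 667 nm fluorescence plus signal to noise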
[2] = small-molecule binders of probe aNOTCH3, primary screen, biochemical, small-molecule microarray, 635/667 nm fluorescence (AID 1120); details: higher = more signal;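 note: probe is a biotin-tagged antibody raised against NOTCH3 rather than NOTCH3 protein; score merges spot fluorescence near 667 nm with spot signal to noise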
[3] = small-molecule binders of probe aNOTCH2, primary screen, biochemical, small-molecule microarray, 635/667 nm fluorescence (AID 1121); details: higher = more signal;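 note: score merges feature fluorescence read at 667 nm with its signal to noise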
[4] = biological target: Carbonic anhydrase 2 (Homo sapiens) (UniProt P00918); experiment: CAII small-molecule binders, profiling panel, biochemical, small-molecule microarray, Alexa647-labelled CAII (AID 1122); details: CAII-A647 binding fluorescence, higher = more signal
[5] = COS7 lysate on small-molecule microarray, probe aHis, 635 nm (AID 1123); details: COS7 cell lysate, fluorescence, higher = more signal;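 note: z-score combines 667nm fluorescence intensity with signal-to-noise per printed compound spot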
[6] = compound binding in COS7 lysate, probe aLAP1, primary screen, cell lysate, small-molecule microarray (AID 1124); details: probe aLAP1, fluorescence, higher = more signal;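 note: lysate comes from COS7 cells expressing LAP1 and is applied at 0.3 µg/mL; score merges spot fluorescence near 667 nm with signal-to-noise over triplicate slides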
Sam68 (KHDRBS1) = experiment: Sam68 small-molecule binders, primary screen, biochemical, small-molecule microarray, 635 nm fluorescence (AID 1125); details: small-molecule microarray binding, higher = more signal;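 note: score merges 667 nm channel intensity with signal to noise over triplicate slides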
[7] = test system: Chordin-like protein 2 (CHRDL2); experiment: CHRDL2 small-molecule binders, primary screen, biochemical, small-molecule microarray, 635 nm fluorescence (AID 1126); details: small-molecule microarray binding, fluorescence 635 nm; higher = more signal;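 note: printed compound slides probed with Chrdl2 protein at 4 µg/mL for 1 h at 4 C; score merges 667 nm emission intensity with signal to noise over three replicate slides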
[8] = biological target: Concanavalin-A (Canavalia ensiformis) (UniProt P02866); experiment: ConA small-molecule binders, primary screen, artefact control for SMM control protein annotation, biochemical, small-molecule microarray, Alexa647 label, 635 nm (AID 1127); details: ConA-A647 binding fluorescence, higher = more signal;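 note: z combines 667 nm emission intensity with signal-to-noise across three replicate slides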
Concanavalin-A (Canavalia ensiformis), sequence (P02866 whole entry, looked up): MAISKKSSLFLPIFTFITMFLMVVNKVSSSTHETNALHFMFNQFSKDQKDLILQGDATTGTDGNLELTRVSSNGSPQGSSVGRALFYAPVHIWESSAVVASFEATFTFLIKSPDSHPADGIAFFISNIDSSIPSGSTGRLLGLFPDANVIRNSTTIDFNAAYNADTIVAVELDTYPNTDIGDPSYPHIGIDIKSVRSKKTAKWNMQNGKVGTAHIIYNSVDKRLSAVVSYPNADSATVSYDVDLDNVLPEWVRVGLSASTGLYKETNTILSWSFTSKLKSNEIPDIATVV

[9] = anti-His antibody binders, primary screen, artefact control for SMM control protein annotation, biochemical, small-molecule microarray, 635 nm fluorescence (AID 1128); details: anti-His Alexa647 antibody binding, higher = more signal;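 note: score merges feature fluorescence with signal-to-noise for each printed compound spot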
[10] = test system: Human papillomavirus type 1a E7 protein (residues 1-88); experiment: HPV1a E7 small-molecule binders, primary screen, biochemical, small-molecule microarray, residues 1-88, 635 nm (AID 1129); details: small-molecule microarray binding, fluorescence 635 nm; higher = more signal
[11] = biological target: Focal adhesion kinase 1 (Homo sapiens) (UniProt Q05397); experiment: small-molecule microarray binders of FAK, primary screen, biochemical, 635/667 nm fluorescence, BSA, DTT (AID 1130); details: PTK2 binding, 635 nm fluorescence, higher = more signal;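 note: composite of spot emission at 667 nm and signal to noise over triplicate slides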
Focal adhesion kinase 1 (Homo sapiens), sequence (Q05397 whole entry, looked up): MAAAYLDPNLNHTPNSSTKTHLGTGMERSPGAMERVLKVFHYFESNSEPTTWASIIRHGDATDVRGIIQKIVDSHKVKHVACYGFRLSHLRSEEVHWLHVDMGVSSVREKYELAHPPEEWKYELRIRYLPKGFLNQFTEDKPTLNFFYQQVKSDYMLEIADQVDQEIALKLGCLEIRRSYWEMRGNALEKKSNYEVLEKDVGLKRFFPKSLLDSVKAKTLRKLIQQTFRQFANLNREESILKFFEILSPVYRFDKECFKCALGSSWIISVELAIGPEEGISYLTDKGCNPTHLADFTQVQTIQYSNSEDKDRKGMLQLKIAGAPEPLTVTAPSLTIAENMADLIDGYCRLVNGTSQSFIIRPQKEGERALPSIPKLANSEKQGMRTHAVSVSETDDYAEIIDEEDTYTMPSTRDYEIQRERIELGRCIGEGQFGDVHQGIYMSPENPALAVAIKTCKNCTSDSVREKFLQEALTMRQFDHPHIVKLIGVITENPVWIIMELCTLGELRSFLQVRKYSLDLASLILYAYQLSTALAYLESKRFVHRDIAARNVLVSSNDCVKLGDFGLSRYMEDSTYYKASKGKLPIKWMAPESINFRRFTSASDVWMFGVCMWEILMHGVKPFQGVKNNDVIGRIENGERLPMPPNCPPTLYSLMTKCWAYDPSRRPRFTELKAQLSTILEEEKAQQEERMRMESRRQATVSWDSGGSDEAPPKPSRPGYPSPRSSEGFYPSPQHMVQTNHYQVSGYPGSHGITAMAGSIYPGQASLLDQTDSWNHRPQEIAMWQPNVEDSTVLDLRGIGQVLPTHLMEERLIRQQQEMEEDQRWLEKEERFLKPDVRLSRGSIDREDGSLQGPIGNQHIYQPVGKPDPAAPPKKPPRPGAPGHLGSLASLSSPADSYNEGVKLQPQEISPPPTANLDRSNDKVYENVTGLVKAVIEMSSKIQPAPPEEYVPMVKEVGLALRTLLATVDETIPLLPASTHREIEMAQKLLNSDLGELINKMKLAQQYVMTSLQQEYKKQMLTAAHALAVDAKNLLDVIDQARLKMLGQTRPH

[12] = test system: Fibrinogen (Alexa647-labelled); experiment: fibrinogen binders on compound microarrays, profiling panel, artefact control for SMM control-protein annotation, biochemical, small-molecule microarray, 635/667 nm fluorescence (AID 1131); details: fibrinogen-A647 binding fluorescence, higher = more signal;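 note: z-score merges 667 nm fluorescence with per-spot signal-to-noise over triplicate slides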
[13] = biological target: Follistatin (Homo sapiens) (UniProt P19883); experiment: follistatin binders on small-molecule microarrays, primary screen, biochemical, small-molecule microarray, 635/667 nm fluorescence (AID 1132); details: FST binding, 635 nm fluorescence, higher = more signal
Follistatin (Homo sapiens), sequence (P19883 whole entry, looked up): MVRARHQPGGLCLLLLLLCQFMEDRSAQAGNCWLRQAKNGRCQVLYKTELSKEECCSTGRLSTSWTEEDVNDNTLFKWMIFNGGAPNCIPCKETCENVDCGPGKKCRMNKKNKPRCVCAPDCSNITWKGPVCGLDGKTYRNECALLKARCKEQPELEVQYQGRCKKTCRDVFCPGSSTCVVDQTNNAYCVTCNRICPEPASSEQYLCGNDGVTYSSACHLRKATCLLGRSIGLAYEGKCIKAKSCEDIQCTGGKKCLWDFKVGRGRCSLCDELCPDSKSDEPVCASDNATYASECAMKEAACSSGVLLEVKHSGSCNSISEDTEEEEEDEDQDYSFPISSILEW

[14] = biological target: Fibroblast growth factor 2 (Homo sapiens) (UniProt P09038); experiment: FGF2 binders on small-molecule microarrays, primary screen, biochemical, small-molecule microarray, 635/667 nm fluorescence (AID 1133); details: small-molecule microarray binding, FGF2, fluorescence 635/667; higher = more signal
Fibroblast growth factor 2 (Homo sapiens), sequence (P09038 whole entry, looked up): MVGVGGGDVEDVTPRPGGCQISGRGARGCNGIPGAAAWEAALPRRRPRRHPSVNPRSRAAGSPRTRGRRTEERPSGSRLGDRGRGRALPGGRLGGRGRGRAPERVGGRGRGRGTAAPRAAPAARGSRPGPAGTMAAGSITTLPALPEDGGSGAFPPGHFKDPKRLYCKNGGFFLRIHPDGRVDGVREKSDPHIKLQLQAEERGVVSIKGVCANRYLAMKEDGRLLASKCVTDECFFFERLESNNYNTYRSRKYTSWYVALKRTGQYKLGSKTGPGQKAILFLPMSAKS

[15] = mitochondrial membrane potential change in A549 cells, profiling panel, cell-based, JC-1 fluorescence, basal, 24 h, 100 nL (AID 1138); details: higher = more signal;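 note: A549 lung adenocarcinoma cells under basal conditions with no added stimulus; test concentration not given here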
Lefty1 = Lefty1 binders on small-molecule microarrays, primary screen, biochemical, small-molecule microarray, 635/667 nm fluorescence (AID 1139); details: small-molecule microarray binding, fluorescence 635/667; higher = more signal
[16] = test system: wheat germ agglutinin (Triticum aestivum), Alexa647-labelled; experiment: wheat germ agglutinin binders on compound microarrays, profiling panel, artefact control for SMM control-protein annotation, biochemical, small-molecule microarray, 635/667 nm fluorescence (AID 1140); details: WGA-A647 binding, 635 nm fluorescence, higher = more signal;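 note: score merges 667 nm feature emission with signal to noise over triplicate slides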
[17] = biological target: Luciferin 4-monooxygenase (Photinus pyralis) (UniProt P08659); experiment: firefly luciferase enzyme inhibitors, primary screen, biochemical, luminescence, purified enzyme, 2006 set (AID 1141); details: SteadyGlo luminescence, 30 min, higher = more signal, called active from +8 up or from −8 down;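 note: cell-free assay with purified firefly luciferase at 100 ng per well in PBS; test concentration not given here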
Luciferin 4-monooxygenase (Photinus pyralis), sequence (P08659 whole entry, looked up): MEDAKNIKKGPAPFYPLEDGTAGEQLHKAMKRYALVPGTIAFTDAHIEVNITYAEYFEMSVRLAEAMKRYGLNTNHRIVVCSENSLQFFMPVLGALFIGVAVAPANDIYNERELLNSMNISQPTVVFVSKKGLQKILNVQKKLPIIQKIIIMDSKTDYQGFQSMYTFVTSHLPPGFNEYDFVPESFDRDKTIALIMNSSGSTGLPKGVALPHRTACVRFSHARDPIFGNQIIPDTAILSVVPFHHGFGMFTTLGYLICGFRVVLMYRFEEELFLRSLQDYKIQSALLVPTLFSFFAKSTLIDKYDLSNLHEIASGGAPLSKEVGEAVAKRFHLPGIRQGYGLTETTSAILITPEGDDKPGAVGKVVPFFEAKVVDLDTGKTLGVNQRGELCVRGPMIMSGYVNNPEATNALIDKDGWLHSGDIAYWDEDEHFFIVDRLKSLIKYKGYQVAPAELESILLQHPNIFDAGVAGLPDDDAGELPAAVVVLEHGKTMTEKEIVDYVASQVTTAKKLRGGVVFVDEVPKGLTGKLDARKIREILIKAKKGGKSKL

| Compound | composite z-score (Albumin (Bos taurus)) | composite Z-score [1] | composite z-score [2] | composite z-score [3] | composite z-score [4] | composite z-score [5] | composite z-score [6] | composite z-score (Sam68 (KHDRBS1)) | composite z-score [7] | composite z-score [8] | composite z-score [9] | composite z-score [10] | composite z-score [11] | composite z-score [12] | composite z-score [13] | composite z-score [14] | z-score [15] | composite z-score (Lefty1) | composite z-score [16] | z-score [17] |
| --- | --- | --- | --- | --- | --- | --- | --- | --- | --- | --- | --- | --- | --- | --- | --- | --- | --- | --- | --- | --- |
| O=C(NCCN1CCOCC1)[C@@H]1c2ccccc2C(=O)N(Cc2ccccc2Cl)[C@H]1c1ccc(CO)cc1 | -0.281 | 0.239 (inactive) | -0.224 | -0.0986 | 0.667 | 0.0465 | 1.67 | -0.721 | -0.761 | -1.19 | -1.29 | -0.867 | 0.0685 | -0.542 | -0.163 | -0.976 | 1.79 | -1.19 | 0.0616 | 0.645 (inactive) |
| [N-]=[N+]=Nc1ccccc1C[C@]1(C(=O)NCC(O)CO)COC(c2ccc(OCCCO)cc2)=N1 (stereo not given in full) | 0.407 | 0.371 (inactive) | 0.0339 | -0.0482 | 0.753 | 2.09 | 0.282 | -0.206 | -1.21 | 0.832 | 1.91 | 1.23 | 0.352 | 0.579 | -0.0953 | -0.483 | 2 | -0.729 | 0.14 | -4.04 (inactive) |
| COc1ccccc1CN1C(=O)c2ccccc2[C@](Cc2ccccc2I)(C(=O)O)[C@@H]1c1ccc(CO)cc1 | 0.76 | 0.114 (inactive) | 0.0961 | -0.0238 | 0.328 | 2 | 0.704 | 1.27 | 0.227 | 1.18 | 1.76 | 1.21 | 0.758 | 0.809 | 1.26 | 1.33 | 0.227 | 0.74 | 0.762 | -1.01 (inactive) |
| CCOC(=O)C[C@H]1[C@H](OC(=O)c2ccc(-c3ccccc3)cc2)[C@@H](NC(=O)CC(C)C)c2cc(OCCCO)ccc2N1C(=O)c1ccc2ccccc2n1 | 0.363 | -0.122 (inactive) | 0.041 | -0.161 | 0.0808 | 1.19 | -0.259 | 0.787 | 0.0987 | 1.07 | -0.282 | 0.516 | 0.365 | 0.944 | 0.285 | 0.0792 | 0.5 | 0.455 | 0.262 | 0.854 (inactive) |
| CC1CC/C=C\[C@H]2OC34C=CCN(c5ccc6ccccc6c5)C(=O)[C@H]3N(CCCO)C(=O)[C@@H]4C2C(=O)O1 (stereo not given in full) | -0.132 | 1.18 (inactive) | -0.276 | -0.16 | 0.574 | -0.515 | -0.701 | -0.335 | -1.77 | -0.71 | 1.08 | -0.453 | -0.633 | -0.794 | -0.82 | -1.86 | -0.148 | -1.12 | -0.985 | -0.212 (inactive) |
| O=C1OCCC=C[C@H]2OC34C=CCN(c5ccc6ccccc6c5)C(=O)[C@H]3N(CCCO)C(=O)[C@@H]4C12 (stereo not given in full) | -1.39 | 0.168 (inactive) | -0.278 | -0.205 | -0.303 | -0.626 | -0.678 | -1.82 | -2.29 | -0.533 | -0.581 | -2.27 | -0.459 | -0.51 | -1.25 | -2.33 | -0.446 | -1.81 | -1.29 | -0.244 (inactive) |
| CCCCC(O)C1C=CC2C(=O)N(C)C(=O)C2N1N(c1ccccc1)c1ccccc1 (stereo not given) | 0.878 | 0.418 (inactive) | 0.183 | 0.0203 | 0.797 | 2.73 | 0.923 | 1.32 | -0.711 | 1.1 | 1.92 | 1.15 | 0.912 | 0.824 | 0.613 | -0.604 | 0.804 | 0.194 | 1.21 | -0.004 (inactive) |
| O=C1O[C@@H](c2ccccc2)[C@@H](c2ccccc2)N2[C@@H](c3ccc(O)cc3)[C@]3(C(=O)Nc4ccc(C#CCCO)cc43)[C@@H](C(=O)N3CCN(c4ncccn4)CC3)[C@H]12 | -0.777 | 0.698 (inactive) | 0.148 | -0.457 | 0.523 | 0.457 | -0.143 | 1.11 | 1.14 | 1.12 | 1.56 | 1.14 | 0.165 | 0.512 | 1.37 | 1.68 | -1.25 | 0.952 | 0.0869 | 0.764 (inactive) |
| CCCC1(C(=O)OC)C=C2C(=C(C)C(=O)C2C)CN1 (stereo not given) | -0.15 | 0.931 (inactive) | 0.0416 | -0.0936 | 0.664 | 1.24 | -0.293 | -0.406 | -0.027 | -2.2 | 2.81 | -0.0152 | 0.0853 | 0.892 | 0.503 | -0.343 | 0.511 | -0.451 | 0.594 | 2.26 (inactive) |
| COc1ccc(C(=O)Nc2ccc(CN3C(=O)[C@]4(O[C@H](CC(=O)N5Cc6ccccc6C[C@H]5CO)[C@@H]([Si](C)(C)c5ccc(OC)cc5)[C@@H]4C)c4ccccc43)cc2)cc1 | -0.254 | -0.236 (inactive) | -0.0377 | -0.0995 | 0.151 | 1.1 | 0.0688 | 1.17 | 1.14 | 0.67 | 1.46 | 1.16 | 0.353 | 0.547 | 1.1 | 1.35 | -0.615 | 1.08 | 0.75 | -0.379 (inactive) |
| [N-]=[N+]=Nc1ccccc1[C@H]1OC(c2ccc(OCCCO)cc2)=N[C@@]1(Cc1ccccc1)C(=O)NCCN1CCOCC1 | 0.887 | 1.16 (inactive) | 0.457 | 0.117 | 0.529 | 2.87 | 0.634 | 1.3 | 0.0045 | 1.16 | 1.65 | 1.23 | 0.309 | 0.996 | 1.21 | 0.989 | 2.49 | 0.624 | 1.2 | -4.32 (inactive) |
